# Among all 5,500 compounds or so, about 2,000 (36%) were called active. Another 18% or so got no clear call; they are omitted. This is one part of the list. A number with no mark means an inactive call. No stated cut-off is given here; in the data, active means normalized growth mostly below about 0.91 (no sharp cut-off); inconclusive means no clear call, values can overlap the other calls; inactive means mostly above about 0.92.
# Experiment: chemical genetic growth profiling, strain panel (AID 1159580);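 further: tested at 20 µM; growth read once vehicle control cultures reached saturation at 30 °C; 1 = growth at the plate median or of vehicle wells; lower values mean less growth of the strain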
# Details: growth OD
# [1] = S. cerevisiae deletion strains, locus YAL013W, strain DEP1, active compounds read low
# [2] = S. cerevisiae deletion strains, locus YBR229C, strain ROT2, active compounds read low
# [3] = S. cerevisiae deletion strains, locus YDL101C, strain DUN1, active compounds read low
# [4] = S. cerevisiae deletion strains, locus YDR150W, strain NUM1, active compounds read low
# [5] = S. cerevisiae deletion strains, locus YEL061C, strain CIN8, active compounds read low
# [6] = S. cerevisiae deletion strains, locus YGR078C, strain PAC10, active compounds read low
# [7] = S. cerevisiae deletion strains, locus YHR030C, strain SLT2, active compounds read low
# [8] = S. cerevisiae deletion strains, locus YHR087W, strain rtc3, active compounds read low
# [9] = S. cerevisiae deletion strains, locus YJR043C, strain POL32, active compounds read low
# [10] = S. cerevisiae deletion strains, locus YJR075W, strain HOC1, active compounds read low
# [11] = S. cerevisiae deletion strains, locus YLR039C, strain RIC1, active compounds read low
# [12] = S. cerevisiae deletion strains, locus YLR058C, strain SHM2 (second series), active compounds read low
# [13] = S. cerevisiae deletion strains, locus YLR085C, strain ARP6, active compounds read low
# [14] = S. cerevisiae deletion strains, locus YLR262C, strain YPT6, active compounds read low
# [15] = S. cerevisiae deletion strains, locus YML094W, strain GIM5, active compounds read low
# [16] = S. cerevisiae deletion strains, locus YMR219W, strain ESC1, active compounds read low
# [17] = S. cerevisiae deletion strains, locus YMR263W, strain SAP30, active compounds read low
# [18] = S. cerevisiae deletion strains, locus YMR307W, strain GAS1, active compounds read low
# [19] = S. cerevisiae deletion strains, locus YNL153C, strain GIM3, active compounds read low
# [20] = S. cerevisiae deletion strains, locus YNL298W, strain CLA4 (second series), active compounds read low
# [21] = S. cerevisiae deletion strains, locus YNL322C, strain KRE1, active compounds read low
# [22] = S. cerevisiae deletion strains, locus YNR030W, strain Alg12, active compounds read low
# [23] = S. cerevisiae deletion strains, locus YOL006C, strain TOP1, active compounds read low
# [24] = S. cerevisiae deletion strains, locus YPL055C, strain LGE1, active compounds read low
# [25] = S. cerevisiae deletion strains, locus YPL241C, strain CIN2, active compounds read low
# [26] = S. cerevisiae deletion strains, locus YPR135W, strain CTF4, active compounds read low
structure (smiles),measurement,setting,value
Cc1c(C(=O)O)cc(-c2ccccc2)n1-c1ccccc1,normalized growth,[1],0.988
same,normalized growth,[2],1.01
same,normalized growth,[3],1
same,normalized growth,[4],0.892
same,normalized growth,[5],0.941
same,normalized growth,[6],0.999
same,normalized growth,[7],0.613 (active)
same,normalized growth,[8],0.985
same,normalized growth,"S. cerevisiae deletion strains, locus YJL187C, strain SWE1, active compounds read low",0.988
same,normalized growth,[9],0.999
same,normalized growth,[10],0.959
same,normalized growth,"S. cerevisiae deletion strains, locus YKL190W, strain CNB1, active compounds read low",0.975
same,normalized growth,[11],0.674 (active)
same,normalized growth,[12],1.01
same,normalized growth,[13],0.654 (active)
same,normalized growth,[14],0.66 (active)
same,normalized growth,[15],0.945
same,normalized growth,[16],0.998
same,normalized growth,[17],0.981
same,normalized growth,[18],0.467 (active)
same,normalized growth,[19],0.952
same,normalized growth,[20],0.869
same,normalized growth,[21],1
same,normalized growth,[22],0.923
same,normalized growth,[23],0.85
same,normalized growth,[24],0.865
same,normalized growth,[25],0.907
same,normalized growth,[26],0.64 (active)
same,normalized growth,"S. cerevisiae strains, strain wild type, active compounds read low",0.987
Cc1nn(-c2ccccc2)nc1C(=O)NC(=O)N1CCCC1,normalized growth,[1],0.992
same,normalized growth,[2],0.983
same,normalized growth,[3],0.949
same,normalized growth,"S. cerevisiae deletion strains, locus YDL134C, strain PPH21, active compounds read low",1.01
same,normalized growth,[4],0.871
same,normalized growth,[5],1.02
same,normalized growth,[6],0.964
same,normalized growth,[7],0.94
same,normalized growth,[8],1.03
same,normalized growth,[9],0.977
same,normalized growth,[10],0.995
same,normalized growth,[11],0.998
same,normalized growth,[12],0.997
same,normalized growth,[13],1.02
same,normalized growth,[14],1.02
same,normalized growth,[15],1.02
same,normalized growth,[16],0.997
same,normalized growth,[17],0.987
same,normalized growth,[18],0.927
same,normalized growth,"S. cerevisiae deletion strains, locus YNL128W, strain TEP1, active compounds read low",0.991
same,normalized growth,[19],0.986
same,normalized growth,[20],1.01
same,normalized growth,[21],0.995
same,normalized growth,[22],1
same,normalized growth,[23],0.955
same,normalized growth,[24],1
same,normalized growth,[25],0.965
same,normalized growth,[26],0.949
Cc1cc(OC(=O)N2CCCCC2)c(C(C)C)cc1[N+](C)(C)C,normalized growth,"S. cerevisiae deletion strains, locus YAL021C, strain ccr4, active compounds read low",0.994
same,normalized growth,"S. cerevisiae deletion strains, locus YAL026C, strain drs2, active compounds read low",1.03
same,normalized growth,"S. cerevisiae deletion strains, locus YAL030W, strain snc1, active compounds read low",1.01
same,normalized growth,"S. cerevisiae deletion strains, locus YBL061C, strain skt5, active compounds read low",1.01
same,normalized growth,"S. cerevisiae deletion strains, locus YBR009C, strain hhf1, active compounds read low",0.992
same,normalized growth,"S. cerevisiae deletion strains, locus YBR023C, strain chs3, active compounds read low",1.01
same,normalized growth,"S. cerevisiae deletion strains, locus YBR171W, strain sec66, active compounds read low",1.01
same,normalized growth,"S. cerevisiae deletion strains, locus YBR231C, strain swc5, active compounds read low",1.02
same,normalized growth,"S. cerevisiae deletion strains, locus YBR279W, strain paf1, active compounds read low",1.01
same,normalized growth,"S. cerevisiae deletion strains, locus YCL011C, strain gbp2, active compounds read low",0.998
same,normalized growth,"S. cerevisiae deletion strains, locus YCL016C, strain dcc1, active compounds read low",0.987
same,normalized growth,"S. cerevisiae deletion strains, locus YCL069W, strain vba3, active compounds read low",1
same,normalized growth,"S. cerevisiae deletion strains, locus YCR088W, strain abp1, active compounds read low",1.01
same,normalized growth,"S. cerevisiae deletion strains, locus YDL005C, strain med2, active compounds read low",1.02
same,normalized growth,"S. cerevisiae deletion strains, locus YDL040C, strain nat1, active compounds read low",1.01
same,normalized growth,"S. cerevisiae deletion strains, locus YDR001C, strain nth1, active compounds read low",1.01
same,normalized growth,"S. cerevisiae deletion strains, locus YDR069C, strain doa4, active compounds read low",1.03
same,normalized growth,"S. cerevisiae deletion strains, locus YDR137W, strain rgp1, active compounds read low",1.03
same,normalized growth,"S. cerevisiae deletion strains, locus YDR159W, strain sac3, active compounds read low",1.06
same,normalized growth,"S. cerevisiae deletion strains, locus YDR195W, strain ref2",0.997
same,normalized growth,"S. cerevisiae deletion strains, locus YDR297W, strain sur2, active compounds read low",1.01
same,normalized growth,"S. cerevisiae deletion strains, locus YDR334W, strain swr1, active compounds read low",1
same,normalized growth,"S. cerevisiae deletion strains, locus YDR335W, strain msn5, active compounds read low",1.01
same,normalized growth,"S. cerevisiae deletion strains, locus YDR392W, strain spt3, active compounds read low",0.995
same,normalized growth,"S. cerevisiae deletion strains, locus YEL003W, strain gim4, active compounds read low",1.01
same,normalized growth,"S. cerevisiae deletion strains, locus YEL037C, strain rad23, active compounds read low",1
same,normalized growth,"S. cerevisiae deletion strains, locus YEL061C, strain CIN8 (second series), active compounds read low",1.01
same,normalized growth,"S. cerevisiae deletion strains, locus YER015W, strain faa2, active compounds read low",1
same,normalized growth,"S. cerevisiae deletion strains, locus YER016W, strain bim1, active compounds read low",1.01
same,normalized growth,"S. cerevisiae deletion strains, locus YER111C, strain swi4, active compounds read low",1.01
same,normalized growth,"S. cerevisiae deletion strains, locus YER155C, strain BEM2 (second series), active compounds read low",0.998
same,normalized growth,"S. cerevisiae deletion strains, locus YFR010W, strain ubp6, active compounds read low",1.02
same,normalized growth,"S. cerevisiae deletion strains, locus YGL167C, strain pmr1, active compounds read low",1.01
same,normalized growth,"S. cerevisiae deletion strains, locus YGL173C, strain kem1, active compounds read low",1.02
same,normalized growth,"S. cerevisiae deletion strains, locus YGL227W, strain vid30, active compounds read low",0.999
same,normalized growth,"S. cerevisiae deletion strains, locus YGL240W, strain doc1, active compounds read low",1.02
same,normalized growth,"S. cerevisiae deletion strains, locus YGL253W, strain hxk2, active compounds read low",1.01
same,normalized growth,"S. cerevisiae deletion strains, locus YHR013C, strain ard1, active compounds read low",0.995
same,normalized growth,"S. cerevisiae deletion strains, locus YHR027C, strain rpn1, active compounds read low",1.01
same,normalized growth,[7],1
same,normalized growth,"S. cerevisiae deletion strains, locus YHR079C, strain IRE1, active compounds read low",1.01
same,normalized growth,"S. cerevisiae deletion strains, locus YHR142W, strain chs7, active compounds read low",0.986
same,normalized growth,"S. cerevisiae deletion strains, locus YJL092W, strain hpr5, active compounds read low",1.01
same,normalized growth,"S. cerevisiae deletion strains, locus YJL095W, strain BCK1 (second series), active compounds read low",1
same,normalized growth,"S. cerevisiae deletion strains, locus YJL095W, strain BCK1, active compounds read low",1.01
same,normalized growth,"S. cerevisiae deletion strains, locus YJL115W, strain asf1, active compounds read low",1.02
same,normalized growth,"S. cerevisiae deletion strains, locus YJL129C, strain trk1, active compounds read low",1.03
same,normalized growth,"S. cerevisiae deletion strains, locus YJL154C, strain vps35, active compounds read low",1.01
same,normalized growth,"S. cerevisiae deletion strains, locus YJL164C, strain tpk1, active compounds read low",1
same,normalized growth,"S. cerevisiae deletion strains, locus YJL166W, strain qcr8, active compounds read low",1.05
same,normalized growth,"S. cerevisiae deletion strains, locus YJR066W, strain TOR1, active compounds read low",0.911
same,normalized growth,"S. cerevisiae deletion strains, locus YKL160W, strain elf1, active compounds read low",0.988
same,normalized growth,"S. cerevisiae deletion strains, locus YKR026C, strain gcn3, active compounds read low",1
same,normalized growth,"S. cerevisiae deletion strains, locus YKR091W, strain srl3, active compounds read low",1
same,normalized growth,"S. cerevisiae deletion strains, locus YLL001W, strain dnm1, active compounds read low",1
same,normalized growth,"S. cerevisiae deletion strains, locus YLL026W, active compounds read low",1.03
same,normalized growth,"S. cerevisiae deletion strains, locus YLL041C, strain sdh2, active compounds read low",1.03
same,normalized growth,"S. cerevisiae deletion strains, locus YLR027C, strain aat2, active compounds read low",1.01
same,normalized growth,"S. cerevisiae deletion strains, locus YLR113W, strain HOG1, active compounds read low",1
same,normalized growth,"S. cerevisiae deletion strains, locus YLR221C, strain rsa3, active compounds read low",1.01
same,normalized growth,"S. cerevisiae deletion strains, locus YLR258W, strain gsy2, active compounds read low",0.987
same,normalized growth,"S. cerevisiae deletion strains, locus YLR262C, strain YPT6 (second series), active compounds read low",1.03
same,normalized growth,"S. cerevisiae deletion strains, locus YLR320W, strain mms22, active compounds read low",1.02
same,normalized growth,"S. cerevisiae deletion strains, locus YLR342W, strain FKS1, active compounds read low",1.01
same,normalized growth,"S. cerevisiae deletion strains, locus YLR357W, strain rsc2, active compounds read low",1.06
same,normalized growth,"S. cerevisiae deletion strains, locus YLR370C, strain arc18, active compounds read low",0.989
same,normalized growth,"S. cerevisiae deletion strains, locus YLR384C, strain iki3, active compounds read low",0.999
same,normalized growth,"S. cerevisiae deletion strains, locus YML120C, strain ndi1, active compounds read low",1
same,normalized growth,"S. cerevisiae deletion strains, locus YMR058W, strain fet3, active compounds read low",1.02
same,normalized growth,"S. cerevisiae deletion strains, locus YMR125W, strain sto1, active compounds read low",1.01
same,normalized growth,"S. cerevisiae deletion strains, locus YMR129W, active compounds read low",1.01
same,normalized growth,"S. cerevisiae deletion strains, locus YMR205C, strain PFK2, active compounds read low",1.02
same,normalized growth,"S. cerevisiae deletion strains, locus YMR231W, strain pep5, active compounds read low",1.01
same,normalized growth,"S. cerevisiae deletion strains, locus YNL071W, strain lat1, active compounds read low",1.01
same,normalized growth,"S. cerevisiae deletion strains, locus YNL183C, strain NPR1, active compounds read low",0.949
same,normalized growth,"S. cerevisiae deletion strains, locus YNL209W, strain ssb2, active compounds read low",1
same,normalized growth,"S. cerevisiae deletion strains, locus YNL248C, strain rpa49, active compounds read low",1.02
same,normalized growth,"S. cerevisiae deletion strains, locus YNL322C, strain KRE1 (second series), active compounds read low",1
same,normalized growth,"S. cerevisiae deletion strains, locus YNR049C, strain mso1, active compounds read low",1.01
same,normalized growth,"S. cerevisiae deletion strains, locus YOR001W, strain rrp6, active compounds read low",1.04
same,normalized growth,"S. cerevisiae deletion strains, locus YOR070C, strain gyp1, active compounds read low",1
same,normalized growth,"S. cerevisiae deletion strains, locus YOR080W, strain dia2, active compounds read low",1.01
same,normalized growth,"S. cerevisiae deletion strains, locus YOR083W, strain WHI5, active compounds read low",0.975
same,normalized growth,"S. cerevisiae deletion strains, locus YOR106W, strain vam3, active compounds read low",0.99
same,normalized growth,"S. cerevisiae deletion strains, locus YOR231W, strain MKK1, active compounds read low",0.999
same,normalized growth,"S. cerevisiae deletion strains, locus YOR265W, strain rbl2, active compounds read low",0.98
same,normalized growth,"S. cerevisiae deletion strains, locus YOR270C, strain vph1, active compounds read low",1.08
same,normalized growth,"S. cerevisiae deletion strains, locus YOR290C, strain snf2, active compounds read low",0.988
same,normalized growth,"S. cerevisiae deletion strains, locus YPL051W, strain arl3, active compounds read low",1.01
same,normalized growth,"S. cerevisiae deletion strains, locus YPL078C, strain atp4, active compounds read low",0.99
same,normalized growth,"S. cerevisiae deletion strains, locus YPL106C, strain sse1, active compounds read low",1.01
same,normalized growth,"S. cerevisiae deletion strains, locus YPL240C, strain hsp82, active compounds read low",1.01
same,normalized growth,"S. cerevisiae deletion strains, locus YPL256C, strain CLN2, active compounds read low",0.978
